Shiga inhibitor: inhibitors of Shiga toxin in Vero cells; Vero cells, Shiga toxin protein synthesis inhibition reporter; inhibition, % at 38.7 µM; 290,000 tested, 9.2% active; in the data active means inhibition mostly above about 28%, no sharp cut-off; inactive means mostly below about 43%; further: 0% is about no effect
NS1 inh: inhibitors of influenza NS1 protein function; 270,000 tested, 0.4% active; AID 2326; Potency, µM (top dose mostly 46.1 µM), for the others: at the top dose activity, positive = more growth; calls by dose curve; further: potency means the concentration at half of the fitted maximal effect; actives are rising curves; nearly all actives have a fitted effect of over 50% in size
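Growth recovery, yeast-based: influenza A NS1 expressed in S. cerevisiae causes slow growth, and suppressors are detected by OD600. The parent strain without NS1 is used as positive control.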
Pf growth 96h: P. falciparum growth inhibition at 96 hours | P. falciparum luciferase reporter growth, 96 h | Potency, µM (titrated, usually from 28.7 µM), without a hit: at the highest dose activity change, negative = inhibition, hits mostly inhibitors | 320,000 tested, 6.9% active; further: potency means the concentration at half of the fitted maximal effect; on the % scale 0 is the no-effect control and ±100 the full control effect
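Two parasite generations (96 h, 37 C, 5% CO2) of compound exposure in infected erythrocytes (0.05% parasitemia, 2% hematocrit). Luciferase-reporter P. falciparum; decreased luminescence indicates inhibited growth, aimed at apicoplast-acting delayed death.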
Cycloheximide cs: counter-screen for Shiga toxin inhibitors: cycloheximide protein synthesis inhibition; cell reporter, cycloheximide protein synthesis inhibition counterscreen; max response, %; 300,000 tested, 12% active; in the data active means max response mostly above about 13%, no sharp cut-off; inactive means mostly below about 14%; further: read at 38.3 µM for the half of the compounds with a filed dose; 0% is about no effect
Pf growth 48h: inhibits P. falciparum growth in the first generation, 48 h. P. falciparum luciferase growth in erythrocytes, 48 h. Potency, µM (series often up to 28.7 µM), for the others: at the top dose activity change, negative = inhibition, usual class: inhibitors. 310,000 tested, 5.9% active; further: potency means the concentration at half of the fitted maximal effect; on the % scale 0 is the no-effect control and ±100 the full control effect
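Luminescence readout; reporter = integrated firefly luciferase in P. falciparum. RBC culture at 2% hematocrit, 0.1% parasitemia final, 37 C/5% CO2; decreased signal taken as growth inhibition.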
SARS PLP yeast: SARS-CoV PLP inhibition in yeast | S. cerevisiae expressing SARS-CoV PLpro, growth rescue | AID 485353 | Potency, µM (series often up to 32.9 µM), for inactives: top-dose activity, positive = growth rescue, hits mostly activators | 330,000 tested, 0.19% active; calls by dose curve; further: potency means the concentration at half of the fitted maximal effect; 0% is about no effect; nearly all actives have a fitted effect of over 55% in size
Starred values were filed as active, the others as inactive; i = inactive; ? = inconclusive; · = not tested or not shown; [ ] = dose if it differs, or a comment. This is a sample that favours compounds with a hit; in the whole collection about 21% have one here. Unless noted, the call rests on the fitted dose curve; in most records, active means well fitted inhibition curve with a large enough effect; inconclusive means small, poorly fitted or top-dose-only effect, or another doubt; inactive means no such curve, though single readings can be large or run the other way.

SMILES	Shiga inhibitor	NS1 inh	Pf growth 96h	Cycloheximide cs	Pf growth 48h	SARS PLP yeast
COc1cccc(-c2cc(C(=O)NC3CCCC3)no2)c1	145.1*	-23.8%	·	46.5*	148.9%	-1.2%
CN1CCc2cc(O)c(O)cc2C1Cc1ccc(O)c(O)c1 (stereo not drawn)	-17.5	·	·	-6.5	·	·
Cn1c(-c2ccc(F)cc2)cnc1NCc1cccc(F)c1	44.7	-20.2%	-56.6%	18.5	5.0%	-10.4%
CCN(CC)c1ccc(S(=O)(=O)N(CC)CC)cc1NC(=O)c1cccnc1	-3.6	·	?	-1.1	?	-0.1%
CC(CCc1ccccc1)NC(=O)COC(=O)c1ccccc1O (stereo not drawn)	24.7	·	-11.9%	5.6	6.6%	-1.5%
CC(C)NC(=O)CN1CCC(c2nc3ccccc3[nH]2)CC1	13.9	3.5%	4.1%	0.7	21.1%	-2.5%
CC(C)(C)NC(=O)C(c1ccc(F)cc1)N(Cc1ccccc1Cl)C(=O)c1ccn[nH]1 (stereo not drawn)	-3.8	·	?	-0.9	?	0.9%
CC(C)(CC(=O)O)CC(=O)Nc1ccc(Oc2ccc(C(C)(C)C)cc2)nc1	-2.8	-0.8%	-4.4%	-2.3	12.0%	0.2%
CN1C(=O)C(c2ccccc2[N+](=O)[O-])C(=O)c2ccccc21 (stereo not drawn)	-7.6	8.0%	22.8%	-3.3	·	3.8%
COc1ccc(NC(=O)COC(=O)CCSc2ccccc2)cc1	·	·	·	·	·	-1.0%
COc1ccc(/C(C)=N/NC2=NCCN2)cc1Cl	2.7	-1.9%	3.7µM*	-3.3	4.65µM*	-6.6%
COc1ccc(C)cc1NC(=O)c1ccc2c(SCC(=O)O)c3c(nc2c1)CCCC3	3.5	-2.7%	8.28µM*	-1.7	?	2.1%
COCCN(CCOC)S(=O)(=O)c1ccc(C(=O)Nc2sc3c(c2C(N)=O)CCCCC3)cc1	63.5*	3.7%	211.6%	32.7*	73.5%	11.2%
C=CCN(C)CCCCCCOc1ccc(C(=O)c2ccc(Br)cc2)c(F)c1	-8.7	·	·	11.7	·	·
COc1cccc(C(=O)CC(=O)C(=O)Nc2cc(Cl)c(OC)cc2OC)c1	-3.7	·	-22.7%	-4.1	-5.2%	-4.4%
COc1ccc2o/c(=N/NC(=O)c3cccs3)c(C(N)=O)cc2c1	70.9*	·	?	35.6*	94.0%	1.6%
CCc1ccc(-c2nc(CN3CCC(C(=O)NCc4ccc(F)cc4)CC3)c(C)o2)cc1	35.9	11.5%	?	28.9	13.1µM*	-4.4%
Nc1nc2ccccc2n1/N=C/c1ccc2c(c1)OCO2	91.4*	?	-23.9%	31.9*	-22.1%	0.7%
COc1cc([C@H]2OC[C@H]3[C@@H]2CO[C@H]3c2ccc(O)c(OC)c2)ccc1O	·	·	·	·	·	1.2%
COc1ccc(CN(C(=O)c2cc3ccccc3oc2=O)C2CCS(=O)(=O)C2)cc1OC (stereo not drawn)	98.5*	-4.1%	37.9%	45.1*	15.1%	-1.9%
COc1ccc(NC(=O)CN2CCC(C)CC2)cc1	29.8*	6.1%	·	15.8*	30.7%	4.2%
COc1ccc(Br)cc1/C=N/Nc1cccc(C(=O)O)c1	50.6	10.3%	127.3%	48.8*	119.2%	-6.1%
Cc1ccc(NS(=O)(=O)c2cc(C(=O)N(C)C3CCN(C)CC3)ccc2Cl)cc1Cl	·	·	·	·	·	4.6%
COc1ccccc1NC(=O)c1sc(Cl)nc1C	10.9	-28.6%	?	0.7	?	-3.6%
O=C(Nc1ccc(F)cc1F)c1ccc2nc(N3CCOCC3)sc2c1	49.1*	-11.3%	11.7µM*	17.6*	79.5%	4.7%
SMILES	Shiga inhibitor	NS1 inh	Pf growth 96h	Cycloheximide cs	Pf growth 48h	SARS PLP yeast
CN(Cc1nc(-c2cnccn2)no1)CC(O)c1ccccc1 (stereo not drawn)	11.3	-0.2%	?	-1.6	17.5%	1.6%
CC(=O)c1c(C)nn(-c2ccccc2)c1C	-2.6	3.4%	8.4%	-1.5	0.0%	0.3%
COc1ccc2nc(NC(=O)C3CCCN(S(=O)(=O)c4cccc5nonc45)C3)sc2c1 (stereo not drawn)	13.2	-31.7%	87.6%	8.7	13.1µM*	-4.4%
CCCNC(=S)N1CCC(C(=O)c2ccc3c(c2)OCCO3)CC1	28.9	·	-5.9%	10.4	-0.5%	3.3%
CCNC(=O)Cn1c(=O)c2c(ncn2Cc2ccccc2)n(Cc2ccccc2)c1=O	-12.0	1.7%	1.04µM*	-3.8	?	?
CC(C)CN(CCCNC(=O)CN1C(=O)COc2ccc(S(=O)(=O)N3CCCC3)cc21)CC(C)C	-7.4	·	?	5.2	11.7µM*	-1.6%
Cc1c(Cl)cccc1NC(=S)NCCc1ccc(F)cc1	13.4	-89.4%	13.1µM*	2.5	?	4.1%
COc1ccc(C(=O)/C=C/c2ccc(OCc3ccccc3)cc2)cc1CSCC(=O)O	-6.1	-0.5%	-13.2%	1.1	15.0%	0.4%
S=C(NCc1ccncc1)Nc1ccc(Br)cc1	4.4	-2.1%	0.0%	6.3	?	1.9%
CC1CCCCN1C(=O)c1ccccc1NC(=O)c1ccco1 (stereo not drawn)	1.5	-3.2%	10.4µM*	-5.0	3.7%	-3.3%
CCCc1cc(=O)oc2cc(OCc3ccc(C(=O)O)cc3)ccc12	129.6*	-57.5%	?	46.9*	26.3%	2.0%
OC(COCCOc1ccc(Br)cc1)CN1CCCCC1 (stereo not drawn)	-7.1	6.9%	-42.2%	0.5	?	1.6%
C=CCn1c(SCC(=O)c2c(N)n(C3CC3)c(=O)[nH]c2=O)nnc1-c1ccoc1C	·	·	?	·	9.28µM*	1.8%
CNC(=O)c1[nH]nc2c1CCc1cc(OC)ccc1-2	87.0*	-1.4%	4.6%	57.4*	?	-6.9%
O=C(c1ccccc1F)N1CCN(C(=O)C(c2ccccc2)c2ccccc2)CC1	-3.8	0.8%	0.294µM*	-4.8	-17.0%	4.9%
CCCN1CCN(C(=O)CCc2nnc3ccc(N4CCN(c5cccc(OC)c5)CC4)nn23)CC1	-4.4	1.7%	30.5%	0.3	10.4µM*	-2.6%
O=C(CSc1ccc2nnc(-c3ccc(F)cc3)n2n1)N1CCOCC1	·	3.7%	·	·	·	·
CCCC(C)C1(CC)C(=O)NC(=S)NC1=O (stereo not drawn)	-6.2	·	?	-1.5	?	·
COCCn1c(SCC(=O)c2cccc(OC)c2)nnc1-c1ccco1	39.1	-2.2%	13.1µM*	-1.0	12.6%	2.0%

High-throughput results from PubChem BioAssay.
